Measured values as given in PubChem BioAssay (NCI).
Compounds without any hit were thinned out: in the full panel of roughly 83,000, 20% have a hit.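 96-well plates, one dose, 48 hours. Percent growth reported; active if below 10.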 Unmarked numbers belong to inactive results. Activity calls are given as the source filed them.

Assays:
Assay in all cases: NCI-60 one-dose screen, 48 h (100 = growth as untreated, 0 = no growth, -100 = all killed)
[1] = system: SK-MEL-2 melanoma; conditions: 10 µM unless noted
[2] = system: EKVX NSCLC; conditions: 10 µM unless noted
[3] = system: SN12C renal; conditions: 10 µM unless noted
[4] = system: UO-31 renal; conditions: 10 µM unless noted
[5] = system: TK-10 renal; conditions: 10 µM unless noted
[6] = system: ACHN renal; conditions: 10 µM unless noted
[7] = system: CAKI-1 renal; conditions: 10 µM
[8] = system: CCRF-CEM leukemia; conditions: 10 µM unless noted
[9] = system: MOLT-4 leukemia; conditions: 10 µM unless noted
[10] = system: SR leukemia; conditions: 10 µM unless noted
[11] = system: RPMI-8226 leukemia; conditions: 10 µM unless noted
[12] = system: OVCAR-8 ovarian; conditions: 10 µM unless noted
[13] = system: OVCAR-5 ovarian; conditions: 10 µM unless noted
[14] = system: OVCAR-4 ovarian; conditions: 10 µM unless noted
[15] = system: IGROV1 ovarian; conditions: 10 µM unless noted
[16] = system: OVCAR-3 ovarian; conditions: 10 µM unless noted
[17] = system: HS 578T breast; conditions: 10 µM unless noted
[18] = system: NCI/ADR-RES ovarian; conditions: 10 µM unless noted
[19] = system: SK-OV-3 ovarian; conditions: 10 µM unless noted

Compound | growth [1] | growth [2] | growth [3] | growth [4] | growth [5] | growth [6] | growth [7] | growth [8] | growth [9] | growth [10] | growth [11] | growth [12] | growth [13] | growth [14] | growth [15] | growth [16] | growth [17] | growth [18] | growth [19]
COc1ccc(Cn2cc3c(c2-c2cc(OC)c(OC)c(OC)c2)CCCc2cnoc2-3)cc1N | 55.4% | 46.6% | 40.5% | 38.2% | 78.9% | 40.1% | 31.5% | 15.5% | 17.4% | 18% | 19.9% | 47.3% | 38.2% | 80.9% | 35.2% | 7.33% (active) | 13% | 15.5% | –
Oc1ccc(CSc2nnc(-c3cnccn3)o2)c2cccnc12 | -2.52% (active) | 19.3% | 7.45% (active) | 6.71% (active) | 35.3% | 0.457% (active) | 2.13% (active) | 18.1% | 16.9% | 20.5% | 7.74% (active) | 15.1% | 36.9% | 36.6% | 23.4% | 11.9% | 19% | 33% | 9.11% (active)
CN(C)c1ccc(/C=N/Nc2nc(N/N=C/c3ccc(N(C)C)cc3)nc(N3CCOCC3)n2)cc1 | 98.6% | 95.4% | 89.2% | 90.7% | 110% | 104% | 96% | 13.3% | 96.7% | -13.1% (active) | 35% | 99% | 110% | 104% | 94.6% | – | 97.6% | 99.8% | 110%
O=C(COc1ccc(C2SCC(=O)N2c2ccccc2)cc1)c1ccccc1 (centres undefined) | 103% | 81.2% | 92.3% | 78.5% | 124% | 92.5% | 79.2% | 98.9% | 88.8% | 91.5% | 91.9% | 94.1% | 104% | 107% | 96.4% | 116% | 94.1% | 96.5% | 111%
COc1ccc2c(c1)c(-c1nnc(N)nc1-c1cn(C)c3ccccc13)cn2C | 95.2% | 92.7% | 93.2% | 70.8% | 94.1% | 94.5% | 75.7% | 93.9% | 94.4% | 84.7% | 105% | 103% | 86.5% | 91.3% | 95.1% | 96.8% | 91.2% | 90.5% | 102%
N/C(=N\OC(=O)CSc1nc2ccccc2s1)c1ccc2ccccc2c1 | 102% | 91.8% | 95.2% | 78.6% | 118% | 91% | 85.8% | 101% | 99.2% | 117% | 110% | 98.8% | 98.9% | 109% | 97.3% | 116% | 105% | 104% | 101%
c1ccc(-c2n(Cc3ccc4ccccc4c3)c3c4ccccc4c4ccccc4c3[n+]2Cc2ccc3ccccc3c2)cc1 | -68.3% (active) | -90.2% (active) | -83.7% (active) | -88% (active) | -76.6% (active) | -93.3% (active) | -92.5% (active) | -18.9% (active) | -56% (active) | -44.4% (active) | -35.1% (active) | -69.1% (active) | -90.3% (active) | -73.4% (active) | -74.7% (active) | -90.8% (active) | -42.9% (active) | -4.33% (active) | -84.5% (active)
CN(C)CCn1c2ccc(N)cc2c2nc3ccccc3nc21 | 54.6% | 40.6% | 25.6% | 23% | 60.2% | 13.9% | 28.6% | 29.5% | 8.1% (active) | 33.3% | 24.6% | 35.7% | 41% | 53.5% | 23.2% | – | 76.2% | 28.1% | 37.4%
CCN1C(=O)N(CC)C2SC(N/N=C/C=C/c3ccccc3OC)=NC21 (centres undefined) | 51.5% | 46.8% | 28.6% | 40.2% | 52.1% | 29.9% | 46.7% | 11.3% | 16.9% | 27.5% | 14.3% | 22.3% | 37.7% | 68.6% | 21.4% | -39.6% (active) | 27.1% | 11.9% | 52.8%
N/C(=N\OC(=O)CSc1nc2ccccc2s1)c1ccc(Cl)cc1 | 101% | 86.6% | 102% | 76.6% | 127% | 91.4% | 83.4% | 102% | 96.7% | 84.8% | 99.4% | 98% | 100% | 107% | 89% | – | 97% | 101% | 101%
CN1CCN(c2ccc3c(c2)nc(NNC(=O)c2ccncn2)c2cccn23)CC1 | 31.5% | 22.4% | 29.1% | 13% | 43.1% | 12.5% | 6.41% (active) | 15.3% | 10.4% | 14.9% | 24.5% | 21.8% | 54% | 36.4% | 22.4% | 38% | 71.3% | 18.8% | 25%
COc1cc(/C=C/C(=O)c2ccc(NC(=O)COc3cccc4cccnc34)cc2)cc(OC)c1OC | 96.5% | 82% | 75.4% | 67.7% | 147% | 80.2% | 84.8% | 26.5% | 41% | 11.4% | 12.9% | 79.7% | 128% | 84.3% | 69.4% | 47.9% | 93.8% | 71.7% | –
COc1ccc(CN2C(=O)/C(=C/c3nc(CO)cs3)SC2=S)cc1 | 98.2% | 100% | 93% | 67% | 65.6% | 99.6% | 77% | 61.1% | 76.7% | 33.8% | 18.5% | 96.7% | 107% | 107% | 89.9% | 80.8% | 101% | 97.8% | 109%
COc1ccc(/C=C/C(=O)c2nnn(-c3ccc(C(=O)O)cc3)c2C)cc1OC | 101% | 93.9% | 92.2% | 79.3% | 113% | 91.4% | 95.9% | 87.7% | 97.7% | 95.4% | 99.4% | 102% | 97.8% | 107% | 96.1% | 117% | 102% | 106% | 112%
CCCCCCNC(=O)Oc1ccc(/C(=C(\C)c2ccc(OC)cc2)c2ccc(OCCN(C)C)cc2)cc1 | 99.8% | 75% | 78.8% | 52.1% | 107% | 88.3% | 82.9% | 67.3% | 44.5% | 13.1% | 19.4% | 86.4% | 86.8% | 90.9% | 68.4% | 91.3% | 83.2% | 74.8% | 103%
CCOC(=O)c1c(NC(=O)c2ccc(C(C)(C)C)cc2)sc2cc(OCCN3CCCCC3)ccc12 | 98.6% | 87.5% | 78.1% | 74.5% | 112% | 93% | 84.2% | 56.2% | 72.3% | 16.5% | 14.6% | 93.4% | 91.8% | 102% | 74.9% | 74.8% | 96.5% | 88.3% | 106%
